# Test results reported in PubChem BioAssay AID651958 (The Scripps Research Institute Molecular Screening Center, 2012).
# Among all 370,000 compounds or so, about 2,000 (0.54%) were called active. The sample holds actives, similar compounds and a random draw of the others, so the mix is not that of the screen. A number with no mark means an inactive call. No stated cut-off is given here; in the data, active means inhibition above about 30%; inactive means the rest.
# System: Crimean-Congo hemorrhagic fever virus L polyprotein viral ovarian tumor (vOTU) protease domain
# Experiment: CCHFV vOTU protease inhibitors, primary screen, biochemical, Pep-AMC substrate, fluorescence (AID 651958); further: 0% = vehicle wells with enzyme and 100% = no enzyme wells
# Conditions: at 11.5 µM, stronger effect = higher value
row,SMILES,inhibition
1,COC(=O)C1=C(c2cc3ccccc3s2)C[C@@H]2CC[C@H]1N2C(=O)NCCO,-0.84%
2,Cn1c(CN2CCOCC2)nc2cc(NC(=O)c3ccc(Cl)cc3)ccc21,-1.05%
3,COc1ccc(CNCCCNCc2ccc(OC)c(OC)c2)cc1OC,5.96%
4,COc1ccccc1CNC(=O)COC(=O)c1cccs1,0.12%
5,COc1ccc(-c2cn(-c3ccc(C)cc3)c(=O)n2CC(=O)Nc2ccc(OC)c(OC)c2)cc1,15.2%
6,CCCS(=O)(=O)NC(=O)C1(C)CCCN(C(=O)c2cccs2)C1 (stereo not drawn),4.76%
7,COc1ccc(C(C)=O)cc1CSc1nc2nc(C)cc(C)n2n1,-9.62%
8,CCCS(=O)(=O)NC(=O)C1(C)CCN(C(=O)c2sccc2C)C1 (stereo not drawn),47.1% (active)
9,CC(C)CN1CCC1(C)C(=O)Nc1ccc(OC(F)F)cc1 (stereo not drawn),15.4%
10,CCOC(=O)c1ccc(Nc2cc3ccccc3c(=O)[nH]2)cc1,94.2% (active)
11,COc1ccc(C(=O)COC(=O)c2ccc([N+](=O)[O-])s2)cc1OC,34.1% (active)
12,O=C1[C@@H](c2ccccc2)[C@@H](c2ccccc2)N1c1ccccc1,-7.47%
13,c1ccc(N2Cc3ccccc3-n3nncc3C2)nc1,-2.36%
14,N#CC1=C(N)Oc2c(c(=O)oc3ccccc23)C1c1ccccc1OC(=O)c1cccs1 (stereo not drawn),2.95%
15,O=[N+]([O-])c1ccc(NS(=O)(=O)c2ccccc2)c(Cl)c1,12.9%
16,Cc1ccnc(NS(=O)(=O)c2ccc(NC(=O)c3ccc(S(=O)(=O)N(C)C)cc3)cc2)n1,-12.8%
17,Cc1ccc(-c2nnc(SCC(=O)Nc3ccc(Oc4ccccc4)cc3)n2Cc2ccco2)cc1,6.1%
18,Cc1ccc(C(=O)NC2CC(C)(C)NC(C)(C)C2)c(C)c1,-8.23%
19,CCCCCCCCN1C(=O)[C@@H](CC(=O)NCc2ccc(C)o2)C[C@@]2(C(=O)OC)C1=C[C@H](C(C)(C)C)O[C@@H]2C,17.8%
20,Cc1ccc(NS(=O)(=O)c2ccc(N/N=C/c3ccccc3OCC(=O)O)c([N+](=O)[O-])c2)c(C)c1,49.3% (active)
21,O=C(N[C@@H]1C/C=C\C[C@@H](CC(=O)N(CCO)Cc2ccccc2)C(=O)N[C@H](Cc2ccccc2)COC1=O)OCC1c2ccccc2-c2ccccc21,0.7%
22,CC(C)c1ccc(OCC(=O)N2CCCN(C)CC2)cc1,7.24%
23,O=C(c1ccccc1)c1cccn1CC(=O)N1CCN(c2ccc(F)cc2)CC1,-2.38%
